Where “and” joins values, the source holds several entries; their conditions need not be identical. Equal entries are not always repeated. Where two headings read alike, the source gives them in different places.
Assays:
[1] = system: DMPK; settings: concentration: 1 μM, replicates: in singlicate, n = 1
[2] = system: T1, DRAK1; settings: concentration: 1 μM, replicates: in singlicate, n = 1
T1 construct: gene STK17A

[3] = system: T2, DRAK2; settings: concentration: 1 μM, replicates: in singlicate, n = 1
T2 construct: gene STK17B

[4] = system: DYRK1A; settings: concentration: 1 μM, replicates: in singlicate, n = 1
[5] = system: DYRK1B; settings: n = 1
[6] = system: DYRK2; settings: concentration: 1 μM, replicates: in singlicate, n = 1
[7] = system: EGFR; settings: concentration: 1 μM, replicates: in singlicate, n = 1
[8] = system: EIF2AK1; settings: concentration: 1 μM, replicates: in singlicate, n = 1
[9] = system: EPHA1; settings: concentration: 1 μM, replicates: in singlicate, n = 1
[10] = system: EPHA2; settings: concentration: 1 μM, replicates: in singlicate; n = 1
[11] = concentration: 1 μM, replicates: in singlicate
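Also: KINOMEscan kinase panel screen.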

With `Cn1cc(-c2ccc3c(c2)CCN3C(=O)Cc2ccccc2Cl)c2c(N)ncnc21` [GSK2608885] the “%Inh” value [1] was 0%, the “%Inh” value [2] was 0% and the “%Inh” value [3] was 0%. For the same compound, the “%Inh” value [4] was 7%, the “%Inh” value [5, 11] was 12% and the “%Inh” value [6] was 29%. The “%Inh” value [7] was 100%, the “%Inh” value [8] was 6% and the “%Inh” value [9] was 88%. The “%Inh” value [10] was 77%.

`O=C(c1ccc(-c2cc(-c3c[nH]nc3-c3ccccn3)ccn2)cc1)N1CCOCC1` [GW812171] was tested, and the “%Inh” value [1] was 5%, the “%Inh” value [2] was 0% and the “%Inh” value [3] was 0%. The “%Inh” value [4] was 0%, the “%Inh” value [5, 11] was 0% and the “%Inh” value [6] was 33%. The “%Inh” value [7] was 4%, the “%Inh” value [8] was 0% and the “%Inh” value [9] was 0%. For the same compound, the “%Inh” value [10] was 0%.

`O=C1Cc2cc(Nc3nc(NCc4cccc(S(=O)(=O)C(F)(F)F)c4)ncc3C(F)(F)F)ccc2N1` was tested, and the “%Inh” value [1] was 5%, the “%Inh” value [2] was 6% and the “%Inh” value [3] was 0%. The “%Inh” value [4] was 13%, the “%Inh” value [5, 11] was 26% and the “%Inh” value [6] was 0%. The “%Inh” value [7] was 0%, the “%Inh” value [8] was 0% and the “%Inh” value [9] was 19%. For the same compound, the “%Inh” value [10] was 3%.

`CN1c2ccc(NCc3ccc(F)cc3)cc2-c2c(cnn2C)S1(=O)=O` was tested, and the “%Inh” value [1] was 0%, the “%Inh” value [2] was 0% and the “%Inh” value [3] was 0%. The “%Inh” value [4] was 0%, the “%Inh” value [5, 11] was 16% and the “%Inh” value [6] was 0%. The “%Inh” value [7] was 0%, the “%Inh” value [8] was 0% and the “%Inh” value [9] was 0%. For the same compound, the “%Inh” value [10] was 12%.

In the case of `O=c1cc(N2CCOCC2)nc2n(Cc3cccc(F)c3)ccn12` [GSK2297430], the “%Inh” value [1] is reported as 12%, the “%Inh” value [2] is reported as 5% and the “%Inh” value [3] is reported as 0%. The “%Inh” value [4] was 26%, the “%Inh” value [5, 11] was 0% and the “%Inh” value [6] was 5%. For the same compound, the “%Inh” value [7] was 32%, the “%Inh” value [8] was 0% and the “%Inh” value [9] was 14%. For the same compound, the “%Inh” value [10] was 9%.

For `Fc1ccc(-c2ncn(CCCN3CCOCC3)c2-c2cccnc2)cc1` [SB-211743], the “%Inh” value [1] was 24%, the “%Inh” value [2] was 0% and the “%Inh” value [3] was 0%. For the same compound, the “%Inh” value [4] was 3%, the “%Inh” value [5, 11] was 0% and the “%Inh” value [6] was 24%. For the same compound, the “%Inh” value [7] was 0%, the “%Inh” value [8] was 0% and the “%Inh” value [9] was 0%. The “%Inh” value [10] was 0%.

`CC(C)(C)n1cnc2c(N)ncnc21` [SKF-97359] was tested, and the “%Inh” value [1] was 9%, the “%Inh” value [2] was 0% and the “%Inh” value [3] was 6%. The “%Inh” value [4] was 0%, the “%Inh” value [5, 11] was 61% and the “%Inh” value [6] was 0%. For the same compound, the “%Inh” value [7] was 39%, the “%Inh” value [8] was 0% and the “%Inh” value [9] was 0%. For the same compound, the “%Inh” value [10] was 0%.

With `NCCNS(=O)(=O)c1ccc(-c2ccnc3[nH]ccc23)cc1` [GSK977617] the “%Inh” value ([1]; 1 µM) was 98.6% and 96.7%, the “%Inh” value ([2]; 1 µM) was 98.5% and 96.6% and the “%Inh” value ([3]; 1 µM) was 77% and 60%. The “%Inh” value ([4]; 1 µM) was 89% and 84%, the “%Inh” value ([5]; concentration: 1 μM, replicates: in singlicate, 1 µM) was 85% and 61% and the “%Inh” value ([6]; 1 µM) was 86% and 72%. The “%Inh” value ([7]; 1 µM) was 22% and 15%, the “%Inh” value ([8]; 1 µM) was 11% and 0% and the “%Inh” value ([9]; 1 µM) was 54% and 38%. The “%Inh” value [10] was 0%.

With `CCc1ccnc(/C=C/c2n[nH]c3cc(Sc4ccccc4C(=O)NC)ccc23)c1` the “%Inh” value [1] was 6%, the “%Inh” value [2] was 12% and the “%Inh” value [3] was 0%. The “%Inh” value [4] was 8%, the “%Inh” value [5, 11] was 4% and the “%Inh” value [6] was 0%. For the same compound, the “%Inh” value [7] was 0%, the “%Inh” value [8] was 14% and the “%Inh” value [9] was 0%. The “%Inh” value [10] was 0%.

In the case of `COc1cc2c(cc1OCCN1CCN(C)CC1)ncc1c3ccc(C#N)cc3[nH]c21`, the “%Inh” value [1] is reported as 0%, the “%Inh” value [2] is reported as 100% and the “%Inh” value [3] is reported as 100%. The “%Inh” value [4] was 94.6%, the “%Inh” value [5, 11] was 62% and the “%Inh” value [6] was 60%. For the same compound, the “%Inh” value [7] was 0%, the “%Inh” value [8] was 0% and the “%Inh” value [9] was 0%. The “%Inh” value [10] was 0%.

With `COc1ccc(Nc2nccc(N3CCC(NC(=O)Nc4cc(C)ccc4C)C3)n2)cc1` (stereo not shown) [GSK1379741] the “%Inh” value [1] was 0%, the “%Inh” value [2] was 0% and the “%Inh” value [3] was 0%. For the same compound, the “%Inh” value [4] was 14%, the “%Inh” value [5, 11] was 0% and the “%Inh” value [6] was 12%. The “%Inh” value [7] was 33%, the “%Inh” value [8] was 0% and the “%Inh” value [9] was 30%. The “%Inh” value [10] was 0%.

In the case of `COc1cc2ncn(-c3cc(OCc4sccc4Cl)c(C(N)=O)s3)c2cc1OC` [GSK448459], the “%Inh” value [1] is reported as 0%, the “%Inh” value [2] is reported as 0% and the “%Inh” value [3] is reported as 0%. The “%Inh” value [4] was 13%, the “%Inh” value [5, 11] was 0% and the “%Inh” value [6] was 26%. For the same compound, the “%Inh” value [7] was 32%, the “%Inh” value [8] was 0% and the “%Inh” value [9] was 0%. For the same compound, the “%Inh” value [10] was 0%.

With `CN(C(=O)c1ccc(-c2cc(-c3c[nH]nc3-c3ccccn3)ccn2)cc1)C1CCOCC1` [GW810083] the “%Inh” value [1] was 0%, the “%Inh” value [2] was 1% and the “%Inh” value [3] was 2%. The “%Inh” value [4] was 0%, the “%Inh” value [5, 11] was 9% and the “%Inh” value [6] was 9%. For the same compound, the “%Inh” value [7] was 0%, the “%Inh” value [8] was 0% and the “%Inh” value [9] was 0%. For the same compound, the “%Inh” value [10] was 0%.

In the case of `O=C1NC(=O)C(N2CCc3ccccc32)=C1c1cccc(Cl)c1` [SB-408010], the “%Inh” value [1] is reported as 7%, the “%Inh” value [2] is reported as 0% and the “%Inh” value [3] is reported as 0%. For the same compound, the “%Inh” value [4] was 0%, the “%Inh” value [5, 11] was 0% and the “%Inh” value [6] was 7%. The “%Inh” value [7] was 0%, the “%Inh” value [8] was 5% and the “%Inh” value [9] was 3%. The “%Inh” value [10] was 15%.

`O=c1cc(N2CCOCC2)nc2n(Cc3cccc(C(F)(F)F)c3)ccn12` [GSK2297543] was tested, and the “%Inh” value [1] was 9%, the “%Inh” value [2] was 0% and the “%Inh” value [3] was 0%. The “%Inh” value [4] was 6%, the “%Inh” value [5, 11] was 0% and the “%Inh” value [6] was 5%. For the same compound, the “%Inh” value [7] was 25%, the “%Inh” value [8] was 0% and the “%Inh” value [9] was 0%. For the same compound, the “%Inh” value [10] was 13%.

In the case of `O=c1cc(N2CCOCC2)nc2n(Cc3cccc(Cl)c3Cl)c(C3CC3)nn12` [GSK2358994], the “%Inh” value [1] is reported as 0%, the “%Inh” value [2] is reported as 11% and the “%Inh” value [3] is reported as 9%. The “%Inh” value [4] was 2%, the “%Inh” value ([5]; 1 µM) was 0% and the “%Inh” value [6] was 1%. For the same compound, the “%Inh” value [7] was 0%, the “%Inh” value [8] was 0% and the “%Inh” value [9] was 7%. For the same compound, the “%Inh” value [10] was 0%.
